According to the supplement of paper PMC6555819:

Tests used:
Assay in all cases: PBM binding z-score (relative to random genomic background probes); higher = stronger binding; sequences stand for … in GC…GCGATTGACAGCGTAGAATGAAGG
[1] = test system: FXR:RXRa (NR concentration 270 nM, RXRa partner concentration 90 nM)
Procedure, shortened: (§1)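 On custom Agilent 4×180K arrays, double-stranded probes with 34-nt variable regions carried direct-repeat seeds, single-nucleotide variants, half-site ablations or random human genomic background. Ligand-free nuclear receptor dimers were applied for 1 h, and binding was read with antibodies against each partner (one per run). Binding z-scores come from regression-normalized fluorescence, with the random background probes as reference.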

[2] = test system: LXRa:RXRa (NR concentration 270 nM, RXRa partner concentration 90 nM)
Procedure, shortened: as §1

[3] = test system: LXRa homodimer (NR concentration 270 nM)
Procedure, shortened: as §1

[4] = test system: LXRb:RXRa (NR concentration 270 nM, RXRa partner concentration 90 nM)
Procedure, shortened: as §1

[5] = test system: LXRb homodimer (NR concentration 270 nM)
Procedure, shortened: as §1

[6] = test system: PPARa:RXRa (NR concentration 270 nM, RXRa partner concentration 90 nM)
Procedure, shortened: as §1

[7] = test system: PPARg:RXRa (NR concentration 180 nM, RXRa partner concentration 90 nM)
Procedure, shortened: as §1

[8] = test system: PPARg:RXRa 270nM:90nM, anti-RXR (NR concentration 270 nM, RXRa partner concentration 90 nM)
Procedure, shortened: as §1

[9] = test system: PPARg:RXRa 30nM:10nM, anti-RXR (NR concentration 30 nM, RXRa partner concentration 10 nM)
Procedure, shortened: as §1

[10] = test system: PPARg:RXRa 90nM:30nM, anti-RXR (NR concentration 90 nM, RXRa partner concentration 30 nM)
Procedure, shortened: as §1

[11] = test system: PPARg:RXRa DBDmut IVT, anti-RXR (DBD mutation: RXRa K156A/R161A, NR concentration 270 nM, RXRa partner concentration 90 nM)
Procedure, shortened: as §1

[12] = test system: PPARg:RXRa IVT, anti-PPARg (NR concentration 270 nM, RXRa partner concentration 90 nM)
Procedure, shortened: as §1

[13] = test system: PPARg DBDmut:RXRa IVT, anti-PPARg (DBD mutation: PPARg1 K132A/R137A, NR concentration 270 nM, RXRa partner concentration 90 nM)
Procedure, shortened: as §1

[14] = test system: PPARg DBDmut IVT, anti-PPARg (DBD mutation: PPARg1 K132A/R137A, NR concentration 270 nM)
Procedure, shortened: as §1

[15] = test system: PPARg homodimer (NR concentration 180 nM)
Procedure, shortened: as §1

[16] = test system: PXR:RXRa (NR concentration 270 nM, RXRa partner concentration 90 nM)
Procedure, shortened: as §1

[17] = test system: PXR homodimer (NR concentration 270 nM)
Procedure, shortened: as §1

[18] = test system: RARa:RXR (NR concentration 270 nM, RXRa partner concentration 90 nM)
Procedure, shortened: as §1

[19] = test system: RARa homodimer (NR concentration 270 nM)
Procedure, shortened: as §1

[20] = test system: RARb:RXRa (NR concentration 270 nM, RXRa partner concentration 90 nM)
Procedure, shortened: as §1

Row | Sequence | PBM binding z-score [1] | PBM binding z-score [2] | PBM binding z-score [3] | PBM binding z-score [4] | PBM binding z-score [5] | PBM binding z-score [6] | PBM binding z-score [7] | PBM binding z-score [8] | PBM binding z-score [9] | PBM binding z-score [10] | PBM binding z-score [11] | PBM binding z-score [12] | PBM binding z-score [13] | PBM binding z-score [14] | PBM binding z-score [15] | PBM binding z-score [16] | PBM binding z-score [17] | PBM binding z-score [18] | PBM binding z-score [19] | PBM binding z-score [20]
1 | AGAACGAGGTCAATGAGTTGATAGCACGGGTGGC | 7.39 | 5.21 | 0.873 | 4.04 | 1.3 | 5.6 | 6.36 | 6.01 | 3.19 | 5.11 | 5.59 | 5.76 | 1.71 | 0.861 | 3.64 | 5.72 | 8.63 | 5.14 | 0.929 | 4.89
2 | GCATATAGGTAATACAAGCTGAAAGTCCGATTGT | -0.216 | -0.314 | -0.237 | -0.399 | -0.434 | 0.493 | 0.856 | 0.592 | 0.14 | 0.385 | 3.93 | 2.4 | 0.865 | 0.595 | 0.219 | -0.13 | -0.000493 | 0.243 | 0.388 | -0.475
3 | CCTATTAGTTGACCATAAGGGCAACTGAAGCTCG | 1.03 | 0.424 | 0.44 | 0.496 | 0.545 | 0.479 | 0.379 | 0.673 | 0.177 | 0.597 | 0.175 | 0.85 | 0.663 | 0.553 | 1.38 | 1 | 0.613 | 0.807 | 1.39 | 1.73
4 | AGAATGAGGTTATTAAGATCAGAGAATTGCGGTC | 1.56 | 1.62 | 0.0516 | 1.19 | 0.109 | 2.71 | 1.59 | 1.75 | 0.553 | 1.22 | 3.17 | 2.63 | 0.323 | 0.23 | 0.951 | 1 | 0.488 | 1.2 | 0.79 | 1.16
5 | CGAACTCGGTCATTGACAGGACAGTGAATAGTAA | 1.78 | 1.2 | 0.283 | 0.401 | -0.271 | 1.07 | 0.725 | 0.451 | -0.134 | 0.0163 | 2.98 | 2.26 | -0.213 | -0.299 | 0.0566 | 0.137 | -0.233 | 0.436 | -0.219 | 2.14
6 | CCGACTGGGGCAAAGGTTACCATTCTCAGTACGA | 1.49 | 1.29 | -0.141 | 2.02 | -0.949 | 5.42 | 11.2 | 9.61 | 8.44 | 11.7 | 4.87 | 5.9 | 0.712 | 0.351 | 3.82 | 2.41 | -0.502 | 3.87 | -0.539 | 2.39
7 | TGAATGAGGTCATAAGATCAGGGAACGTTGCAAA | 7.31 | 5.47 | 0.779 | 4.4 | 1.39 | 5.96 | 6.96 | 6.58 | 4.09 | 6.04 | 4.55 | 5.82 | 2.51 | 1.96 | 1.71 | 4.37 | 0.734 | 5.17 | 0.421 | 4.55
8 | CCTCGGAGGACAACAAGAGGTCAGAGCTGCCAGA | 2.12 | 3.5 | 3.68 | 2.35 | -0.358 | 2.82 | 1.01 | 1.62 | -0.0713 | 0.904 | -0.155 | 0.669 | -1.24 | -1.03 | 1.86 | 3.04 | 0.241 | 3.4 | 0.861 | 3.18
9 | CCTACTGGGCCATCCAGAGGTCATTGATCATATG | 2.46 | 4.37 | 6.73 | 3.84 | 0.613 | 4.07 | 2.72 | 3.35 | 0.809 | 2.2 | 4.14 | 4.6 | 0.419 | 0.464 | 2.88 | 5.05 | 2.23 | 4.9 | 0.594 | 3.21
10 | GGAACGAGGGCAAAGTTGATAGTATCTGTCGACG | 1.26 | 0.763 | -0.348 | 0.972 | -0.379 | 4.02 | 6.9 | 7.32 | 6.78 | 7.32 | 3.79 | 4.43 | 0.556 | -0.544 | 0.557 | 1.12 | 0.156 | 1.66 | -0.123 | 2.22
11 | TTACCAAGGTGAGGGTCGTTGATCCCTCTGTAGA | 1.32 | 0.898 | -0.621 | 0.915 | -0.774 | 1.88 | 0.82 | 2.03 | 0.53 | 1.46 | 1.3 | 2.21 | -0.596 | -0.428 | 0.109 | 0.865 | -0.63 | 1.36 | -0.812 | 1.45
